# Bioassay records (PubChem BioAssay)
# A selection: hits, their analogues and other compounds. The true share with any hit is near 0.5%.
# E coli growth-1 – E. coli V3065 growth inhibition, primary screen, counter-screen for AddAB inhibitor project, absorbance, OD600; 18 h; inhibition, % at 11.9 µM; 0.27% of 330,000 active; AID 449728, 2010;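 active means inhibition above the campaign's mean inhibition across all tested compounds plus 3 SD, cut at about 9.9% in these data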;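 further: uninfected addAB+ strain grown without phage in ampicillin broth; 0% = DMSO wells and 100% = ciprofloxacin 0.95 µg/ml wells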
# AddAB inh – growth inhibition of E. coli expressing H. pylori AddAB, primary screen, AddAB inhibitor project, absorbance; inhibition, % at 11.9 µM; 0.29% of 330,000 active; in the data active means inhibition above about 12%;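 further: 0% = vehicle wells of infected cells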
# Tat export inh – E. coli Tat export inhibitors, primary screen, MC4100, TorA-mCherry reporter, fluorescence, single point; 0.036% of 340,000 active; inhibition, % at 10 µM; AID 488895, 2010;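 active means mean replicate inhibition at least 50% and at least half of replicates individually reaching 50%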;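 further: exported cargo escapes ClpAP degradation while cytoplasmic cargo is degraded and loses fluorescence; 0% = median of neutral control wells and 100% = median of NaSCN control wells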
# phage Ecoli inh – growth loss of phage-infected E. coli, primary screen, RecBCD inhibitor project, absorbance, with phage, HTS; inhibition, % at 11.9 µM; 0.26% of 360,000 active; AID 651602, 2012; in the data active means inhibition above about 11%
# E coli growth-2 – E. coli growth inhibition, primary screen, OD600; 0.21% of 330,000 active; OD600 absorbance (concentration not given with the values); Escherichia coli growth, 23 h; hits give low values;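 active means OD600 absorbance below the run mean of sample wells minus 3.6 SD, in any replicate, cut at about 0.56 in these data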
# * hit, by the source's call; i = inactive; nt = no result given.
SMILES,E coli growth-1,AddAB inh,Tat export inh,phage Ecoli inh,E coli growth-2
CN(C)c1ccc(C=c2c3ccccc3n3c2cc(-c2ccccc2)[n+]3C)cc1,nt,nt,i,11*,nt
O=C(Nc1ccc(Cl)c(Cl)c1)Nc1ccon1,1,-1,2,5,0.54*
O=C(C=Cc1ccc(O)cc1)OCc1occc(=O)c1OC1OC(CO)C(O)C(O)C1O (stereo not drawn),nt,nt,nt,nt,0.69
O=C(NC1=NCCS1)c1ccc(N2CCCC2=O)cc1,0,1,-9,5,0.53*
Cc1c(NC(=O)COc2ccc3ccccc3c2)c(=O)n(-c2ccccc2)n1C,2,2,nt,2,0.52*
C/C(=N\Nc1ncnc2sc(C)c(C)c12)c1ccccn1,14*,11,20,6,nt
Cc1cc(-c2n[nH]c(=S)n2N=C/C(Br)=C/c2ccccc2)n[nH]1,nt,nt,nt,nt,0.059*
Cc1ccc(Nc2cc(C)c3c(O)cccc3n2)cc1C,2,4,7,1,0.5*
CN1C(=O)C2C[C@@]3([C@@]45CC6C(=O)N(C)C(Cc7ccccc7)C(=O)N6C4Nc4ccccc45)c4ccccc4NC3N2C(=O)C1Cc1ccccc1 (stereo partly drawn),nt,nt,nt,nt,0.72
O=C(NN=Cc1cc(O)ccc1[N+](=O)[O-])c1ccc2c(c1)OCCO2,nt,nt,nt,nt,0.64
NC(=S)NN=Cc1coc2cc(Br)ccc2c1=O,nt,nt,nt,nt,0.62
Cc1sc2ncnc(N/N=C/c3cccc(O)c3)c2c1C,1,1,2,2,nt
N#CCCn1cc(C=NO)c(-c2ccc(F)cc2)n1,nt,nt,nt,nt,0.73
O=C(c1cnn(-c2ccccc2)c1)c1cc(Br)ccc1O,0,4,-5,3,0.71
CCn1cc(C(=O)N[C@@H](C)C(=O)OC)c(=O)c2cc3c(cc21)OCO3,8,5,0,1,0.084*
OC(c1cc(C(F)(F)F)nc2c(C(F)(F)F)cccc12)C1CCCCN1 (stereo not drawn),1,-2,1,6,0.42*
Cc1ccccc1C(=O)NN=C1SCC(=O)N1Cc1ccccc1,nt,nt,nt,nt,0.66
C=CCOC(=O)C1=CC(c2ccc3c(c2)OCO3)CC(OCc2ccc(CO)cc2)O1 (stereo not drawn),nt,nt,nt,nt,0.66
CSC(=S)N/N=C/c1ccc(Br)cc1,5,5,-5,8,nt
Cc1cc(C(=O)NN=Cc2ccc([N+](=O)[O-])s2)n[nH]1,nt,nt,nt,nt,0.46*
CC(C)CC(C)C(=O)N(Cc1ccccc1)c1ccccc1 (stereo not drawn),nt,nt,nt,nt,0.66
CS(=O)(=O)c1ccc(C(O)C(CF)NC(=O)C(Cl)Cl)cc1 (stereo not drawn),nt,nt,nt,nt,0.06*
O=C(NC(=S)NNC(=O)c1ccccc1O)c1ccc([N+](=O)[O-])cc1,16*,11,12,6,nt
CC1(C)CC(=O)C(C=Nc2ccc(O)cc2)=C(O)C1,0,0,3,1,0.67
CC(=O)Nc1ccc2nc(NC(=O)c3ccco3)sc2c1,-1,1,0,-1,0.68
SMILES,E coli growth-1,AddAB inh,Tat export inh,phage Ecoli inh,E coli growth-2
CC(O)C1CNCCN1CC1(c2ccccc2)CC1 (stereo not drawn),nt,nt,nt,nt,0.68
Cc1cc(Nc2ccccc2)nc(NCc2ccccc2)n1,4,4,0,4,0.6
COc1cccc(-c2nnc(NC(=O)c3ccc(Cl)s3)o2)c1,0,9,-16,-1,0.47*
CCOc1cc(C=NNC(=O)CNc2cccc(C)c2)ccc1OC(=O)c1ccccc1,nt,nt,nt,nt,0.68
CN(C)S(=O)(=O)c1cccc(NC(=S)N/N=C/c2ccc(O)c(O)c2O)c1,nt,nt,7,11*,nt
Cc1ccc(S(=O)(=O)NN=Cc2ccc([N+](=O)[O-])o2)cc1C,nt,nt,nt,nt,0.48*
NCCCn1c(C(=O)c2cc(Cl)c(N)c(Cl)c2)c2ccc([N+](=O)[O-])cc2[n+]1[O-],12*,15*,9,7,0.42*
Nc1nc(SCc2ccccc2)c2[nH]cnc2n1,2,0,-2,2,0.67
COc1c(OC)c(O)c2c(=O)c(O)c(-c3ccccc3)oc2c1OC,1,7,2,5,0.65
O=C(Cn1nc2n(c1=O)-c1ccccc1SC2)NN=Cc1ccncc1,nt,nt,nt,nt,0.66
O=c1[nH]c(=O)n(C2CC(O)C(CO)O2)cc1Br (stereo not drawn),nt,nt,1,11,nt
COc1cc(C=Nn2c(COc3ccccc3)n[nH]c2=S)cc(OC)c1OC(C)=O,nt,nt,nt,nt,0.68
CC(C)CC(NC(=O)OC(C)(C)C)C(=O)NC(CO)C(O)C1CC1C(=O)N1CCCC1 (stereo not drawn),nt,nt,nt,nt,0.71
O=C(CSc1ncccn1)Nc1ccc2c(c1)OCO2,-1,1,6,1,0.71
O=C(Nc1ccc(Cc2ccncc2)cc1)c1ccc([N+](=O)[O-])o1,13*,12,-4,9,0.58
CC(=NNC(=S)Nc1ccccc1C)c1cc2ccccc2o1,nt,nt,nt,nt,0.67
COc1cc2c(cc1OC)CN(C(=S)Nc1ccccc1Cl)CC2,-4,0,8,2,0.43*
O=C(NN=Cc1ccccc1C(=O)O)c1cccc(S(=O)(=O)N2CCCCC2)c1,nt,nt,nt,nt,0.68
Cc1ccc(C=NNC(=O)CSc2nnc(-c3ccc(Cl)cc3)n2-c2ccc(Cl)cc2)o1,nt,nt,nt,nt,0.69
Cc1ccc(/C=N/NC(=O)CSc2nnc(-c3ccc(Cl)cc3)n2-c2ccc(Cl)cc2)o1,13*,7,-1,11,nt
O=C(NN=Cc1cccc([N+](=O)[O-])c1)C1CC(=O)N(c2ccc(F)cc2)C1 (stereo not drawn),nt,nt,nt,nt,0.67
NC(=O)c1ccc(N=Cc2ccc([N+](=O)[O-])s2)cc1,3,8,-2,6,0.35*
COc1ccc2ccccc2c1C=NNC(=O)c1ccc(C)s1,nt,nt,nt,nt,0.67
COc1ccc(CC(C)=NNC(=S)Nc2ccccc2)cc1,nt,nt,nt,nt,0.71
Cc1ccc(S(=O)(=O)NN=Cc2ccc([N+](=O)[O-])o2)cc1,nt,nt,nt,nt,0.47*
SMILES,E coli growth-1,AddAB inh,Tat export inh,phage Ecoli inh,E coli growth-2
Cc1ccc(C(=O)N/N=C/c2ccc(-c3ccccc3[N+](=O)[O-])o2)cn1,-1,1,-4,1,nt
CC12CCC(C(=O)N(CSC(=S)N/N=C\c3ccccc3Cl)C1=O)C2(C)C (stereo not drawn),11*,4,3,5,nt
O=[N+]([O-])c1cccc2nc3ccccc3c(NCCCn3ccnc3[N+](=O)[O-])c12,nt,nt,2,16*,nt
COC1C=CO[C@@]2(C)Oc3c(C)c(O)c4c(O)c(c(C=NN5CCN(C)CC5)c(O)c4c3C2=O)NC(=O)C(C)=CC=CC(C)C(O)C(C)C(O)C(C)C(OC(C)=O)C1C (stereo partly drawn),nt,nt,nt,nt,0.074*
Cc1ccc(Nc2c(-c3ccccn3)nc3cc(C)ccn23)cc1,-1,3,5,7,0.4*
CCc1ccc(OCC(=O)NN=Cc2ccco2)c([N+](=O)[O-])c1,nt,nt,nt,nt,0.61
CC(=NNC(=O)c1ccc2c(c1)OCO2)c1cccc(NC(=O)C(C)(C)C)c1,nt,nt,nt,nt,0.69
CC1=NN(C(N)=S)C(=O)C1N=Nc1ccc(C)c(Br)c1 (stereo not drawn),13*,7,-18,3,0.62
Oc1c(C(c2cccs2)N2CCN(c3ccccc3)CC2)ccc2cccnc12 (stereo not drawn),9,12,nt,nt,nt
CC(O)C(=O)C1=Nc2c(nc(N)[nH]c2=O)NC1 (stereo not drawn),nt,nt,nt,nt,0.7
CCCCn1nnc(NC(=O)c2ccc(-c3ccccc3[N+](=O)[O-])o2)n1,-1,3,14,4,0.62
